# Laboratory results taken from PubChem BioAssay (Tox21).
# “And” between values parts separate entries of the source, which are not always exact repeats. Equal entries are not always repeated. Inconclusive results are not listed. Where a call stands in place of a potency, no number is given. The source made the active and inactive calls. Unless noted, calls follow the shape of the dose curve; as a rule, active = well fitted curve in the direction sought with a large enough effect in the repeat runs; inconclusive = weak or mixed curves; inactive = no such curve, though single readings can be large; an effect the other way counts as inactive or inconclusive.
# How the values were obtained:
# [1] = qHTS assay for small molecules that induce genotoxicity in human embryonic kidney cells expressing luciferase-tagged ATAD5 (AID 651632); also: nearly all actives have a fitted effect of over 15% in size; also: potency is read from the fitted curve at half-maximal effect
# Outline: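 Increased luciferase signal from ATAD5-tagged reporter cells indicates DNA-damage-driven ATAD5 induction. HEK293T cells are treated for 16 hr at 37C before detection with Amplite.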
# [2] = qHTS assay for small molecule agonists of the p53 signaling pathway - cell viability (AID 651633; calls by dose curve; also: nearly all actives have a fitted effect of over 30% in size; also: potency is read from the fitted curve at half-maximal effect)
# Outline: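 p53RE-bla cells, seeded at 4,000 per well and rested 5 h at 37 C/5% CO2, received compounds in DMSO for 16 h at 37 C. CellTiter-Glo was then added, and luminescence was read after 30 min at room temperature to gauge cytotoxicity.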
# [3] = qHTS assay for small molecules that induce genotoxicity in human embryonic kidney cells expressing luciferase-tagged ATAD5 - cell viability (AID 651634; calls by dose curve; also: nearly all actives have a fitted effect of over 25% in size; also: potency is read from the fitted curve at half-maximal effect)
# Outline: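 Cytotoxicity counterscreen in HEK293T cells bearing an ATAD5-luciferase reporter: live-cell protease activity measured by CellTiter-Fluor fluorescence after 15.5 hr compound exposure.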
# [4] = qHTS assay for small molecule disruptors of the mitochondrial membrane potential (AID 720635); also: potency is read from the fitted curve at half-maximal effect
# Outline: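 HepG2 cells (2,000/well) attached overnight at 37C, then took compound for 1 hr at 37C, 5% CO2. Mito-MPS dye was added for 30 min; fluorescence was read at 490/535 nm (monomers) and 540/590 nm (aggregates).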
# [5] = qHTS assay to test for compound auto fluorescence at 590 nm (red) in HepG2 cells (AID 720674)
# Outline: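 Rose Bengal sodium served as the red fluorophore standard. HepG2 monolayers (overnight attachment, MEM with 10% FBS) were exposed to test compounds for 1 hr at 37 C and read at Ex 540/Em 590 nm.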
# [6] = qHTS assay to test for compound auto fluorescence at 535 nm (green) in HepG2 cells (AID 720675)
# [7] = qHTS assay to test for compound auto fluorescence at 460 nm (blue) in HEK293 cells (AID 720678); also: potency is read from the fitted curve at half-maximal effect
# Outline: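 Triamterene serves as the blue fluorophore standard. Compound signal at 405/460 nm is read in HEK293 wells (2,000 cells, 10% dialyzed FBS) after overnight treatment at 37C.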
# [8] = qHTS assay to test for compound auto fluorescence at 590 nm (red) in HEK293 cells (AID 720679)
# Outline: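 We plated HEK293 cells in 10% dialyzed FBS medium, let them adhere for 4-5 hr, then added 23 nL compound. Overnight at 37C and 5% CO2 preceded fluorescence measurement at 540/590nm.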
# [9] = qHTS assay for small molecule disruptors of the mitochondrial membrane potential - cell viability (AID 720634; calls by dose curve; also: nearly all actives have a fitted effect of over 20% in size; also: potency is read from the fitted curve at half-maximal effect)
# Outline: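 After overnight attachment at 37 C, HepG2 cells received compound or DMSO vehicle for 1 hr. Viability is then taken from ATP-driven luminescence following a 30 min room-temperature CellTiter-Glo step.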
# Tags tell the direction and shape of the fitted curve or compound fluorescence and quenching.
Compound,Potency [1],Potency [2],Potency [3],Potency [4],outcome [5],outcome [6],Potency [7],outcome [8],Potency [9]
ClC(Cl)=C(c1ccc(Cl)cc1)c1ccc(Cl)cc1,inactive,70.3 µM (active) and 48.6 µM (active),inactive,22.2 µM (active) and 24.3 µM (active),inactive,inactive,inactive,inactive,–
CC(C)CC(C)Nc1ccc(Nc2ccccc2)cc1 (centres undefined),inactive,53.5 µM (active),–,13.4 µM (active),inactive,inactive,inactive,inactive,23.9 µM (active)
OC(c1ccc(Cl)cc1)(c1ccc(Cl)cc1)C(Cl)(Cl)Cl,inactive,61.1 µM (active),–,6.11 µM (active),inactive,inactive,inactive,inactive,–
O=[N+]([O-])c1c2ccccc2cc2ccccc12,inactive,inactive,inactive,8.53 µM (active),inactive,inactive,inactive,inactive,–
Oc1c(Br)c(Br)c(Br)c(Br)c1Br,inactive,17.3 µM (active),–,2.45 µM (active),inactive,inactive,inactive,inactive,inactive
Cc1c(Cl)c(=O)oc2cc(OP(=O)(OCCCl)OCCCl)ccc12,inactive,inactive,inactive,–,inactive,inactive,12.6 µM [fluorescent] (active),inactive,–
c1ccc2c(c1)[nH]c1cnccc12,inactive,inactive,inactive,inactive,inactive,inactive,inactive,–,–
C[C@@H]1O[C@@H](O[C@H]2C[C@@H](O)[C@]3(CO)[C@H]4[C@H](O)C[C@]5(C)[C@@H](C6=CC(=O)OC6)CC[C@]5(O)[C@@H]4CC[C@]3(O)C2)[C@H](O)[C@H](O)[C@H]1O,inactive,33.5 nM (active) and 53.1 nM (active) and 20.6 nM (active),59.6 nM (active) and 37.6 nM (active) and 32.6 nM (active),–,inactive,inactive,inactive,inactive,–
CCOCn1c(-c2ccc(Cl)cc2)c(C#N)c(Br)c1C(F)(F)F,inactive,30.6 µM (active),–,0.0486 µM (active),inactive,inactive,inactive,inactive,–
CC(C)(O)c1cnn2c(-c3ccc(F)c(-c4c(F)cccc4C#N)c3)cnc2n1,inactive,inactive,inactive,19.3 µM (active),inactive,inactive,inactive,inactive,–
C[C@]12CC[C@H]3[C@@H](CCC4=CC(=O)CC[C@@]43C)[C@@H]1CC[C@@H]2O,inactive,inactive,inactive,–,inactive,inactive,inactive,inactive,inactive
CC(=O)c1cc(C(C)(C)C)cc2c1CCC2(C)C,inactive,54.5 µM (active),inactive,30.6 µM (active),inactive,inactive,inactive,–,–
CCCCOCN(C(=O)CCl)c1c(CC)cccc1CC,inactive,inactive,inactive,–,inactive,inactive,inactive,inactive,–
CCN(CC)C(=S)[S-].CCN(CC)C(=S)[S-].[Zn+2],5.4 µM (active),4.29 µM (active),15.2 µM (active),3.41 µM (active),inactive,inactive,inactive,inactive,–
COP(=O)(OC)SCn1c(=O)oc2cc(Cl)cnc21,inactive,inactive,inactive,–,inactive,inactive,inactive,inactive,inactive
ClCc1ccc(Cl)cc1Cl,inactive,inactive,–,–,inactive,inactive,inactive,inactive,inactive
O=C(NC(=O)c1c(F)cccc1F)Nc1cc(Cl)c(OC(F)(F)C(F)F)c(Cl)c1,inactive,inactive,inactive,19.3 µM (active),inactive,inactive,inactive,inactive,–
CCCCCCCCCCCCCCC(Br)C(=O)O (centres undefined),inactive,54.5 µM (active),–,–,inactive,inactive,inactive,inactive,inactive
CC(Cc1ccc(C(C)(C)C)cc1)CN1C[C@@H](C)O[C@@H](C)C1 (some centres undefined),inactive,inactive,inactive,61.1 µM (active),inactive,inactive,inactive,–,–
N#CCCSCCC#N,inactive,inactive,inactive,inactive,inactive,inactive,inactive,inactive,–

Compound,Potency [1],Potency [2],Potency [3],Potency [4],outcome [5],outcome [6],Potency [7],outcome [8],Potency [9]
O=C(CBr)c1ccc(O)cc1,inactive,inactive,inactive,–,inactive,inactive,inactive,inactive,inactive
BrC(Br)C(Br)(Br)Br,inactive,inactive,inactive,–,inactive,inactive,inactive,inactive,–
CCOCCOC(C)=O,inactive,inactive,inactive,–,inactive,inactive,inactive,inactive,inactive
O=c1ssc(Cl)c1Cl,inactive,54.5 µM (active),61.1 µM (active),30.6 µM (active),inactive,inactive,inactive,–,–
CC1CCC(C(C)C)C(OC(=O)c2ccccc2N)C1 (centres undefined),inactive,26.6 µM (active) and 60.3 µM (active),inactive,13.3 µM (active) and 17 µM (active),inactive,inactive,inactive,inactive,–
Clc1ccc(COC(Cn2ccnc2)c2ccc(Cl)cc2Cl)cc1 (centres undefined),inactive,29.8 µM (active) and 27.2 µM (active),26.6 µM (active),18.8 µM (active) and 45.3 µM (active) and 54.3 µM (active),inactive,inactive,inactive,–,–
CN(C)C1CSSSC1,inactive,inactive,inactive,–,inactive,inactive,inactive,inactive,–
COc1ccc(N)cc1N,inactive,22.4 µM (active) and 33 µM (active),–,1.78 µM (active) and 4.15 µM (active),inactive,inactive,inactive,inactive,63.1 µM (active) and 29.4 µM (active)
CC[C@H](C)[C@H]1O[C@]2(C=C[C@@H]1C)C[C@@H]1C[C@@H](C/C=C(\C)[C@@H](O[C@H]3C[C@H](OC)[C@@H](O[C@H]4C[C@H](OC)[C@@H](O)[C@H](C)O4)[C@H](C)O3)[C@@H](C)/C=C/C=C3\CO[C@@H]4[C@H](O)C(C)=C[C@@H](C(=O)O1)[C@]34O)O2,inactive,14.4 µM (active),–,28.7 µM (active),inactive,inactive,inactive,inactive,–
O=[N+]([O-])c1ccc2ccc3cccc4ccc1c2c34,48.5 µM (active),inactive,inactive,1.22 µM (active),inactive,inactive,inactive,inactive,–
ClC1=C(Cl)[C@]2(Cl)[C@@H]3[C@@H]4C[C@@H]([C@H]5O[C@@H]45)[C@@H]3[C@@]1(Cl)C2(Cl)Cl,inactive,30.6 µM (active),inactive,19.3 µM (active),inactive,inactive,inactive,inactive,–
CCCOCC(=Nc1ccc(Cl)cc1C(F)(F)F)n1ccnc1,inactive,24.3 µM (active),61.1 µM (active),6.11 µM (active),inactive,inactive,inactive,inactive,–
c1ccc2c(c1)OCC(C1=NCCN1)O2 (centres undefined),inactive,–,inactive,27.8 µM (active),inactive,inactive,inactive,inactive,inactive
COP(=S)(OC)Oc1cc(Cl)c(Br)cc1Cl,inactive,–,inactive,6.86 µM (active),inactive,inactive,inactive,inactive,54.5 µM (active)
Nc1ccc(Cc2ccc(N)c(Cl)c2)cc1Cl,inactive,–,inactive,59.1 µM (active),inactive,inactive,inactive,–,–
Fc1cccc(Cl)c1CCl,inactive,–,inactive,–,inactive,inactive,inactive,–,inactive
CCCCCCCCCCCCCC[P+](CCCCCC)(CCCCCC)CCCCCC (tested in a mixture with another compound),inactive,–,21.7 µM (active),0.243 µM (active),inactive,inactive,inactive,inactive,24.3 µM (active)
Fc1ccc(Oc2ccnc3cc(Cl)cc(Cl)c23)cc1,inactive,–,inactive,30.6 µM (active),inactive,inactive,inactive,inactive,–
Cc1cc(N=Nc2ccccc2C)ccc1N,6.11 µM (active) and 6.86 µM (active),–,48.6 µM (active),15.4 µM (active) and 30.6 µM (active),inactive,inactive,inactive,inactive,19.3 µM (active) and 15.4 µM (active)
CC(C)OC(=O)C(O)(c1ccc(Cl)cc1)c1ccc(Cl)cc1,inactive,–,inactive,24.3 µM (active),inactive,inactive,inactive,inactive,–
